Rows were chosen to be rich in hits. Some 4.1% of all compounds tested hit in one or more screens of this group.
Beta cell apopt: beta cell apoptosis inhibition. INS-1E cytokine-induced death, ATP luminescence, 48 h; percent of positive-control rescue, neutral wells zero. protection from apoptosis, % (test concentration not listed). 0.8% of 300,000 active. AID 435005;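 active = Every replicate reaches about 75%, or at least half do and their mean reaches it too, limit read from the data; inconclusive = At least half of replicates reach the limit but their mean does not; inactive = Under half of replicates reach the limit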;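 note: 0% = cytokine-treated negative control wells and 100% = positive control rescue; higher means more ATP so stronger rescue from cytokine killing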
aSyn UTR inh: 5' untranslated region of α-synuclein, MLPCN primary screen; alpha-synuclein 5'UTR reporter, inhibitor activity; inhibition, % (tested at 7.5 µM); 0.82% of 300,000 active; AID 1813; in the data active = inhibition above about 60%; inconclusive = no clear call, values can overlap the other calls;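 note: H4 neuroglioblastoma cells stably carrying SNCA 5'UTR luciferase fusion; 0% = DMSO wells and 100% = positive control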
CSC inhib: blocks cancer stem cells. cancer stem cell-like cells viability, luminescence. inhibition, % at 7.5 µM. AID 2717. 1.1% of 300,000 active; in the data active = inhibition above about 75%; inconclusive = no clear call, values can overlap the other calls; tested in HMLE shEcad cells
Bfl-1 A1 inh: inhibitors of the anti-apoptotic protein A1, read as caspase activation | 0.066% of 330,000 active | MEF A1-2A-BIM cells, Caspase-Glo 3/7 luminescence, 3 h; percent of clofoctol response, vehicle zero | caspase activation, % (concentration not given with the values);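 active = over half of replicate activation scores above 10%, or exactly half above 10 with the replicate mean above 10; inconclusive = replicate mean below 10 yet half the replicates above 10; inactive = over half of replicates below 10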
Mdm2 MdmX PPI: disrupts the human Mdm2-MdmX interaction; O15151+Q00987; SaOS-2 split-luciferase Mdm2/MdmX complementation, luminescence; inhibition, % at 8 µM; 3% of 330,000 active;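 active = inhibition of at least 50% at 8 µM in the primary screen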
Target sequence (O15151 whole entry, looked up): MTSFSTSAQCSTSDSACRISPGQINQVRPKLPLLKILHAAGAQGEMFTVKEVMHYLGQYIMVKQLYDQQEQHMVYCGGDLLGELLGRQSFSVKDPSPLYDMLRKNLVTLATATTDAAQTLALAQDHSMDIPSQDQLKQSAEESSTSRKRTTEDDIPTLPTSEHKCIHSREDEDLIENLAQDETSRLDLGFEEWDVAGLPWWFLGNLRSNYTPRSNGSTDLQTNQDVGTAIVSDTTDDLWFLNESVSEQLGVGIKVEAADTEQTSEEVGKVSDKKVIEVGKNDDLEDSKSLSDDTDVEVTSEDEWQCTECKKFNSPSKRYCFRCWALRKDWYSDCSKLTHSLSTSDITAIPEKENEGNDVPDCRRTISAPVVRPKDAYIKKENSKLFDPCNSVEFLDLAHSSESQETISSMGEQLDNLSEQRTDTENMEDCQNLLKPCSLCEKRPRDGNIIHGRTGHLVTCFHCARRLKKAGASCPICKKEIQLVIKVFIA
Target sequence (Q00987 whole entry, looked up): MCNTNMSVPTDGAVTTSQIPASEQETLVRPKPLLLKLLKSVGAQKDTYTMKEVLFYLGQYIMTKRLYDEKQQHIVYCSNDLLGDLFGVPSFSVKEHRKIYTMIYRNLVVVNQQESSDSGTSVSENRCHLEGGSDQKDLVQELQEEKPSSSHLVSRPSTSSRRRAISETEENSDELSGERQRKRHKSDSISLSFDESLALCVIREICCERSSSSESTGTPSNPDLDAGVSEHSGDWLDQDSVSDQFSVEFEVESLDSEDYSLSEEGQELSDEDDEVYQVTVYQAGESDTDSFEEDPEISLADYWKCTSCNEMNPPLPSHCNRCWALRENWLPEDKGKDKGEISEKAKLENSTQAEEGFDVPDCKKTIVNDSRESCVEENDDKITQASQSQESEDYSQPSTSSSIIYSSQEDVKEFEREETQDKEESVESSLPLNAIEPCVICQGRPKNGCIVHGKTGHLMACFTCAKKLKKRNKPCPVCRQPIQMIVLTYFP
Mdm2-MdmX conf: human Mdm2/MdmX binding inhibition, confirmed; shares compounds with Mdm2 MdmX PPI; luminescent assay; inhibition, % at 8 µM; 55% of 10,000 active; AID 489028; in the data active = inhibition above about 40%
FLuc counter: counter-screen for Mdm2/MdmX inhibitors: full-length luciferase; shares compounds with Mdm2 MdmX PPI; SaOS-2 full-length luciferase counterscreen, luminescence; inhibition, % at 8 µM; 77% of 6,200 active;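 active = mean inhibition at 8 µM reaching about 37%, which flags the compound as non-specific, limit read from the data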;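 note: p53-null SaOS-2 cells with luciferase driven by a doxycycline-inducible promoter; compound on cells about two nights before reading with doxycycline added after day one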
* = called active by the depositor; ? = inconclusive; . = not tested or not shown.

SMILES | Beta cell apopt | aSyn UTR inh | CSC inhib | Bfl-1 A1 inh | Mdm2 MdmX PPI | Mdm2-MdmX conf | FLuc counter
COCCn1c(SCC(=O)Nc2ccc(C(N)=O)cc2)nc2c([nH]c3ccccc32)c1=O | -3 | -4 | -15 | 0 | 74* | 34 | 52*
O=C(Cn1ncc(Cl)c(Cl)c1=O)Nc1ccc2c(c1)OCO2 | -7 | . | . | 0 | 100* | 83* | 57*
Cc1ccc(NC(=O)CSc2nc3ccccc3c(=O)n2CCCN2CCCCC2)cc1C | 7 | 4 | 11 | 0 | 75* | 40* | 62*
Cc1nc(SCC(=O)Nc2ccccc2C(F)(F)F)c2c(=O)n(C)c(=O)n(C)c2n1 | . | . | 13 | 1 | 95* | 2 | .
O=C(N/N=C/c1ccsc1)c1cc(-c2ccncc2)nc2ccccc12 | 7 | -11 | 58 | 0 | 52* | 38 | 66*
COc1ccc(/C(C)=N/NC(=O)c2cccc(S(=O)(=O)N3CCCC3)c2)c(O)c1 | 109* | 78* | 100* | 1 | 67* | 81* | 34
Cc1ccc(NC(=O)c2nc[nH]c2C(=O)NCCCCCCNC(=O)c2[nH]cnc2C(=O)Nc2ccc(C)cc2)cc1 | 22 | . | . | -1 | 70* | 11 | .
O=C(CCl)N1N=C(c2ccco2)CC1c1ccco1 (centres undefined) | . | -1 | 8 | -1 | 97* | 49* | 31
CSc1nc(-c2ccc(C)cc2)nc(C(Cl)Cl)n1 | 6 | 32 | 72 | 1 | 97* | 95* | 40*
Cc1nn(CC(=O)Nc2ccc(Cl)cc2)c(=O)c2cc(-c3ccccc3)nn12 | 6 | -11 | -11 | 0 | 50 | . | .
O=S(=O)(NN=C1CCCCCC1)c1ccccc1 | . | 8 | . | 0 | -2 | . | .
Oc1c(C(Nc2nccs2)c2ccc(C(F)(F)F)cc2)ccc2cccnc12 (centres undefined) | . | 55 | . | . | . | . | .
Brc1ccc2ncnc(Nc3cccc4ccccc34)c2c1 | -8 | -22 | 40 | 0 | 61* | 41* | 53*
Cc1occc1C(=O)N1CCCC(N2CCN(c3ccccc3F)CC2)C1 (centres undefined) | -12 | 0 | -2 | 1 | 13 | . | .
CCOc1ccccc1C(=O)N1CCN(c2cccc(Cl)c2)CC1 | 21 | 95* | 63 | 1 | 74* | 63* | 93*
Cc1cccc2cc(C#N)c(SCc3nnc(-c4ccccc4[N+](=O)[O-])o3)nc12 | 0 | -87 | 1 | 1 | 59* | 17 | .
O=C(N=C1SC2CS(=O)(=O)CC2N1CCc1ccc(F)cc1)C1CCCCC1 (centres undefined) | -1 | 21 | -10 | 0 | 26 | . | .
C/C(N=Nc1nc2ccccc2s1)=N\Nc1ccccc1O | 70 | -1 | 85* | 0 | 56* | 58* | 26
O=C(N/N=C/c1cc([N+](=O)[O-])ccc1N1CCNCC1)c1ccc([N+](=O)[O-])cc1 | 0 | -24 | -18 | 1 | 101* | 41* | 32
CCN(Cc1ccccc1)S(=O)(=O)c1ccc(C(=O)N(CCCN(C)C)c2nc3cc4c(cc3s2)OCO4)cc1 | -5 | -14 | -19 | 0 | 73* | 16 | .
COc1ccccc1Nc1ccc(NC(=O)c2cccc([N+](=O)[O-])c2C)cc1 | 19 | -47 | ? | 1 | 22 | . | .
CC1CCCCC1NC(=O)COC(=O)c1ccc2c(c1)OCCO2 (centres undefined) | -5 | . | . | -1 | -2 | . | .
C[C@@H]1CN([C@@H](C)CO)C(=O)c2cccc(NS(C)(=O)=O)c2O[C@H]1CN(C)CC1CCCCC1 | 0 | . | . | 0 | 8 | . | .
CCOC(=O)C1=C(C)NC(=S)NC1c1ccc(OCC(=O)N2CCCCCC2)c(OC)c1 (centres undefined) | 2 | -13 | -8 | 1 | 6 | . | .
C=CCc1cc(/C=C2/NC(=O)NC2=O)cc(OCC)c1O | 5 | 8 | -1 | 0 | 32 | . | .
SMILES | Beta cell apopt | aSyn UTR inh | CSC inhib | Bfl-1 A1 inh | Mdm2 MdmX PPI | Mdm2-MdmX conf | FLuc counter
CCN(CC)c1nc(C#N)nc(N(CC)CC)n1 | . | 14 | . | . | 8 | . | .
O=C(N/N=C/c1ccc([N+](=O)[O-])s1)c1ccccc1Br | . | 47 | . | 1 | 22 | . | .
CC(C)CC1NC(=S)N(Cc2ccccc2)C1=O (centres undefined) | 6 | 21 | 22 | 1 | 87* | 82* | 53*
CCOC(=O)c1c(NC(=O)c2cc(-c3ccc(O)cc3)on2)sc(C(C)=O)c1C | 27 | 26 | -7 | 0 | 70* | 5 | .
Cc1cc(-c2ccccc2)nc(N2CCN(c3ccccn3)CC2)n1 | 20 | 3 | 1 | 1 | 59* | 24 | .
CC(=O)c1ccc(N2CCN(C(=O)c3cccs3)C(C)C2)c(F)c1 (centres undefined) | 4 | -1 | -2 | 0 | -1 | . | .
O=C(Cn1ncc(Cl)c(Cl)c1=O)NC(=O)NC1CCCCC1 | -4 | . | ? | 1 | 100* | 97* | 50*
CCOc1ccc(NC(=O)CNc2cccc(S(=O)(=O)N3CCCCCC3)c2)cc1OCC | 4 | . | -2 | 2 | 23 | . | .
Cc1ccc([N+](=O)[O-])c2cccnc12 | -4 | -7 | -10 | 1 | 15 | . | .
CC(C)Cc1nnc(NC(=O)CCC(=O)N2CCN(Cc3ccc(Cl)cc3)CC2)s1 | 0 | -12 | -12 | 0 | 13 | . | .
COc1ccc(/C(N)=N/OC(=O)Cc2cccs2)cc1OC | 0 | -21 | -10 | 0 | -9 | . | .
CC#CC(=O)N1CCC(CCC(=O)N(C)Cc2ccccc2)CC1 | . | -7 | 11 | 1 | -3 | . | .
O=C(NNC(=O)C12CC3CC(CC(C3)C1)C2)c1ccccn1 | 91* | -50 | 17 | 1 | 54* | 54* | 51*
CCC(C)Sc1cc(-c2nc3ccccn3c2NC2CCCCC2)ccc1OC (centres undefined) | 31 | 3 | 126* | 0 | 69* | 30 | .
Cc1nc(NC(=O)c2ccc(F)cc2)sc1C(=O)Nc1ccc2c(c1)CCC2 | 2 | -99 | 35 | -6 | 9 | . | .
CCOc1ccc(C2=CC(=O)C[C@H](c3ccc(OC)cc3)C2)cc1 | -8 | . | -11 | ? | -42 | . | .
CCN(c1ccc(NC(=O)COC(=O)C(C)N=C2NS(=O)(=O)c3ccccc32)cc1)C(C)C (centres undefined) | . | . | . | . | -14 | . | .
C[C@H](CO)N1C[C@H](C)[C@@H](CN(C)C(=O)Nc2ccc3c(c2)OCO3)Oc2c(NC(=O)Nc3ccc(C(F)(F)F)cc3)cccc2C1=O | 3 | . | 39 | 0 | 80* | 69* | 68*
Cc1ccc(OCCCC(=O)NNC(=O)c2ccccn2)cc1 | -2 | . | 16 | 0 | 52* | 44* | 45*
Cc1ccc(C)c(S(=O)(=O)Nc2cc3c4c(c2)CCC(=O)N4CCC3)c1 | 12 | 18 | -12 | 0 | -1 | . | .
Nc1nc(CCl)nc(Nc2ccc3ccccc3c2)n1 | . | 23 | . | . | . | . | .

High-throughput results: PubChem, several laboratories
